Test results taken from PubChem BioAssay (Tox21).
Where “and” joins values, the source holds several entries; their conditions need not be identical. Identical values can stand only once. Calls of active or inactive are those of the source. A call without a number means that no potency is given here. Unless noted, the call rests on the fitted dose curve; in most records, active means well fitted curve in the direction sought with a large enough effect in the repeat runs; inconclusive means weak or mixed curves; inactive means flat fitted curve, though single readings scatter.

Columns and labels:
[1] = qHTS assay to test for compound auto fluorescence at 535 nm (green) in HEK293 cells (AID 720680)
[2] = qHTS assay to test for compound auto fluorescence at 460 nm (blue) in HEK293 cell free culture (AID 720681)
In short: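 Compounds were added to cell-free DMEM with 10% FBS and fluorescence read directly. The blue channel used 405 nm excitation and 460 nm emission, with triamterene as the reference fluorophore.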

[3] = qHTS assay to test for compound auto fluorescence at 535 nm (green) in HEK293 cell free culture (AID 720682)
In short: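 Each library compound, or DMSO control, is added by pintool to medium alone, comprising DMEM and 10% FBS. Emission at 535 nm following 485 nm excitation is quantified against fluorescein.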

[4] = qHTS assay to test for compound auto fluorescence at 590 nm (red) in HEK293 cell free culture (AID 720683)
In short: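 Cell-free wells of DMEM with 10% FBS received compound, and intrinsic fluorescence was read at excitation/emission 540/590 nm. Values expressed as equivalence to Rose Bengal sodium.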

[5] = qHTS assay to test for compound auto fluorescence at 590 nm (red) in HepG2 cell free culture (AID 720684)
In short: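 Auto fluorescence equivalency versus Rose Bengal sodium, red channel Ex/Em 540/590 nm; compounds in cell-free MEM/10% FBS; DMSO vehicle control.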

[6] = qHTS assay to test for compound auto fluorescence at 460 nm (blue) in HepG2 cell free culture (AID 720685)
In short: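 Cell-free plates of MEM plus 10% FBS received 23 nL compound or DMSO vehicle; blue-channel (405/460 nm) intensity scored against triamterene as reference fluorophore.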

[7] = qHTS assay to test for compound auto fluorescence at 460 nm (blue) in HepG2 cells (AID 720687)
In short: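 HepG2 cells in MEM with 10% FBS, attached overnight at 37 C, were exposed to compound or DMSO for 1 hr at 37 C, 5% CO2. Blue fluorescence was read at 405/460 nm, with triamterene as reference fluorophore.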

[8] = molecular target: Glucocorticoid receptor (Homo sapiens) (UniProt P04150); assay: qHTS assay to identify small molecule agonists of the glucocorticoid receptor (GR) signaling pathway (AID 720691; active means well fitted activation curve with a large enough effect in the signal ratio in the repeat runs, not every such curve was filed as active; inconclusive means weak or mixed curves, or effect the other way; inactive means no such curve, though single readings can be large or run the other way; the % refers to the signal ratio; further: potency means the concentration at half of the fitted maximal effect)
In short: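 Agonist-mode qHTS in HeLa cells stably expressing a glucocorticoid-response-element beta-lactamase reporter. Fluorescence intensity read with FRET substrate (2 h, room temperature) after 18 h compound treatment at 37 C.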

[9] = molecular target: Glucocorticoid receptor (Homo sapiens) (UniProt P04150); assay: qHTS assay to identify small molecule antagonists of the glucocorticoid receptor (GR) signaling pathway (AID 720692; active means well fitted inhibition curve with a large enough effect in the signal ratio in the repeat runs, not every such curve was filed as active; inconclusive means weak or mixed curves, or effect the other way; inactive means no such curve, though single readings can be large or run the other way; the % refers to the signal ratio)
In short: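 Inhibition of dexamethasone-driven (5 nM final) beta-lactamase expression was measured in GRE-reporter HeLa cells over 18 h at 37C. Fluorescence was read after 2 h with the B/G FRET substrate at room temperature.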

Chain of Glucocorticoid receptor (Homo sapiens) (P04150 whole entry, looked up): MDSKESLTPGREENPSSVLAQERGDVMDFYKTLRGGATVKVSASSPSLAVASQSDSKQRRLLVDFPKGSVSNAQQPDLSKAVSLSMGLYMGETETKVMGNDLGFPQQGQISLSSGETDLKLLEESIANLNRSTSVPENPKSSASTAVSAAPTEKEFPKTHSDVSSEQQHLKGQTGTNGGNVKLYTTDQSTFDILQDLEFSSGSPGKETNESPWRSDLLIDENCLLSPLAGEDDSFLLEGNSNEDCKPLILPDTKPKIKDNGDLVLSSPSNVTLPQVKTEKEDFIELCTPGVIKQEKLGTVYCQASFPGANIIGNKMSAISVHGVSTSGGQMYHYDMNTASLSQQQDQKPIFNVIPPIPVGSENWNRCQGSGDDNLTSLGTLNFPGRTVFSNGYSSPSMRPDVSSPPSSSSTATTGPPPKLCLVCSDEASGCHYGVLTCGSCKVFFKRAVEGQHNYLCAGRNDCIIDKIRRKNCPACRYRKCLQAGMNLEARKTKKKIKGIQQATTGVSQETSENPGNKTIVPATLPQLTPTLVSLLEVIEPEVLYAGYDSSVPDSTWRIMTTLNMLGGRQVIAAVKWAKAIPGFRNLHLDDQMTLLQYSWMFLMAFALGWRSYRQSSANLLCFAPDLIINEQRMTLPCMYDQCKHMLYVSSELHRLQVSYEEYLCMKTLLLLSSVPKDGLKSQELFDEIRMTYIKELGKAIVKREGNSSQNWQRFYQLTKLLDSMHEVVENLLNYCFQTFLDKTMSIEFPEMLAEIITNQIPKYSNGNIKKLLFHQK

Structure (SMILES)	Potency [1]	Potency [2]	Potency [3]	Potency [4]	Potency [5]	Potency [6]	Potency [7]	Potency [8]	Potency [9]
OC[C@H]1O[C@@H]2O[C@H]3[C@H](O)[C@@H](O)[C@@H](O[C@H]4[C@H](O)[C@@H](O)[C@@H](O[C@H]5[C@H](O)[C@@H](O)[C@@H](O[C@H]6[C@H](O)[C@@H](O)[C@@H](O[C@H]7[C@H](O)[C@@H](O)[C@@H](O[C@H]1[C@H](O)[C@H]2O)O[C@@H]7CO)O[C@@H]6CO)O[C@@H]5CO)O[C@@H]4CO)O[C@@H]3CO	inactive	inactive	inactive	inactive	inactive	inactive	inactive	inactive	inactive
CCCCCCC(C)O (centres undefined)	inactive	inactive	inactive	inactive	inactive	inactive	inactive	inactive	inactive
C=CCOC(=O)C(=C)C	inactive	inactive	inactive	inactive	inactive	inactive	inactive	inactive	inactive
C=C[C@@]1(C)CC(=O)[C@]2(O)[C@@]3(C)[C@@H](O)CCC(C)(C)[C@@H]3[C@H](O)[C@H](OC(C)=O)[C@@]2(C)O1	inactive	inactive	inactive	inactive	inactive	inactive	inactive	inactive	
C/C=C/C(=O)N(CC)c1ccccc1C	inactive	inactive	inactive	inactive	inactive	inactive	inactive	inactive	inactive
COc1cc([C@H]2Oc3cc([C@H]4Oc5cc(O)cc(O)c5C(=O)[C@@H]4O)ccc3O[C@@H]2CO)ccc1O	inactive	inactive	inactive	inactive	inactive	inactive	inactive	inactive	inactive
C1CN(SSN2CCOCC2)CCO1	inactive	inactive	inactive	inactive	inactive	inactive	inactive	inactive	
C[N+](C)(C)CCO	inactive	inactive	inactive	inactive	inactive	inactive	inactive		
CCCOCCO	inactive	inactive	inactive	inactive	inactive	inactive	inactive	inactive	inactive
O=C1CCc2ccccc2O1	inactive	inactive	inactive	inactive	inactive	inactive	inactive	inactive	inactive
CC/C=C\C/C=C\C/C=C\CCCCCCCC(=O)O	inactive	inactive	inactive	inactive	inactive	inactive	inactive		
CN(C)CCCN1c2ccccc2Sc2ccc(Cl)cc21	inactive	inactive	inactive	inactive	inactive	inactive	inactive		
CC/C(=C(/CC)c1ccc(O)cc1)c1ccc(O)cc1	inactive	inactive	inactive	inactive	inactive	inactive	inactive		
C=CCNCC=C	inactive	inactive	inactive	inactive	inactive	inactive	inactive	inactive	inactive
CC(=O)[C@@]1(O)CC[C@H]2[C@@H]3C[C@H](C)C4=CC(=O)C=C[C@]4(C)[C@@]3(F)[C@@H](O)C[C@@]21C	inactive	inactive	inactive	inactive	inactive	inactive	inactive	12.9 nM [inconclusive] (active) and 3.5 nM (active)	
